ELG1 DNA repair – inhibitors of ELG1-dependent DNA repair in HEK293T cells. HEK293T ELG1-luciferase reporter, luminescence, 16 h; DNA damage induced by 5-fluorouridine. Potency, µM (titrated, usually from 46.1 µM), usual class: inhibitors. 330,000 tested, 2.3% active; also: nearly all actives have a fitted effect of over 55% in size
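HEK293T cells expressing luciferase-tagged ELG1 (2,000/well) received 5-Fluorouridine plus compound or DMSO for 16 hr at 37 °C. Luciferase was read by ONE-Glo luminescence after 30 min at room temperature.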
MCF10A rereplic – inducers of DNA re-replication in MCF 10A breast cells; AID 624296; 350,000 tested, 2.9% active; Potency, µM (series often up to 46.1 µM), actives largely listed as activators; MCF 10A DNA re-replication, Hoechst nuclear intensity, 48 h; also: nearly all actives have a fitted effect of over 50% in size
VP16 counter – counter-screen for ROR gamma inhibitors: Gal4-VP16 reporter; Drosophila S2 Gal4-VP16 UAS-luciferase, luminescence, 20 h; Potency, µM (series often up to 53.6 µM), hits mostly inhibitors; 310,000 tested, 3.5% active;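 also: Gal4-VP16 expression switched on by copper sulfate through the metallothionein promoter; nearly all actives have a fitted effect of over 50% in size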
RORg inh – ROR gamma (mouse) transcription inhibition | Drosophila S2 Gal4-RORgamma UAS-luciferase reporter, 20 h | Potency, µM (doses to about 53.6 µM), usual class: inhibitors | 310,000 tested, 5.4% active; also: nearly all actives have a fitted effect of over 60% in size
Target sequence (P51450 whole entry, looked up, the tested form may be a part): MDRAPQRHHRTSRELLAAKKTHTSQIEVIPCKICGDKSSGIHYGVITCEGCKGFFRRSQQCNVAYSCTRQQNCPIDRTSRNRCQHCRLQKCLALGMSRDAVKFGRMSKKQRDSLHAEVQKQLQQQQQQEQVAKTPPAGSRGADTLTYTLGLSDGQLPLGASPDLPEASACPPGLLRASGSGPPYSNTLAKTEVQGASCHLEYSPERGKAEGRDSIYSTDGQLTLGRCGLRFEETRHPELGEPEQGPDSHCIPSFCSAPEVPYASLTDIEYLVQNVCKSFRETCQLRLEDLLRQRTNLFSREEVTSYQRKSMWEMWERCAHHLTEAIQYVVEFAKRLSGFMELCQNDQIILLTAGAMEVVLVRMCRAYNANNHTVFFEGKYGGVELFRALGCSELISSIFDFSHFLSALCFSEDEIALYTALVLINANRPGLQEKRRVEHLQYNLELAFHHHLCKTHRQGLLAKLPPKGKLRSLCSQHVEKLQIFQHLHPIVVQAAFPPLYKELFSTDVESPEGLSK
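Stable Schneider cell line, Gal4 DNA-binding domain fused to ROR gamma, UAS-luciferase. Cmpd 1 hr RT → CuSO4 700 uM final → 20 hr RT → luciferase reagent 10 min → luminescence.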
SW480 rerep – induces DNA re-replication in SW480 colon adenocarcinoma cells. Potency, µM (highest dose often 46.1 µM), most hits filed as activators. 340,000 tested, 1.8% active. SW480 DNA re-replication, Hoechst DNA content imaging, 48 h; also: nearly all actives have a fitted effect of over 55% in size
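Image-based DNA-content assay: after two days of treatment, nuclei were labelled with the DNA dye Hoechst and imaged, and hits were compounds raising the count of nuclei showing high fluorescence intensity.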
Numbers stand for hits; [ ] = remark or other dose. This is a sample that favours compounds with a hit; in the whole collection about 10% have one here. Calls follow the shape of the dose curve; as a rule, active = well fitted curve in the direction sought with a large enough effect; inconclusive = small, poorly fitted or top-dose-only effect, or another doubt; inactive = no such curve, though single readings can be large; an effect the other way counts as inactive or inconclusive.

CCCCC(=O)Nc1nnc(CCc2ccccc2)s1 was read as ELG1 DNA repair inactive, MCF10A rereplic inactive, VP16 counter inactive, RORg inh inactive and SW480 rerep inactive.
O=[N+]([O-])c1ccc2c(c1)C(O)n1nc(-c3ccc(Cl)cc3Cl)nc1S2 (centres undefined) was read as ELG1 DNA repair inactive, MCF10A rereplic inactive, VP16 counter inconclusive, RORg inh 11.2µM and SW480 rerep inactive.
Screening COc1ccc2ccccc2c1CN1CCN(C(=O)c2ccco2)CC1 returned ELG1 DNA repair 20.6µM, MCF10A rereplic inactive, VP16 counter inactive, RORg inh inactive and SW480 rerep inactive.
Screening C=CCCC(=O)Nc1nc(C)c(-c2csc(Nc3cccc(OC)c3)n2)s1 returned ELG1 DNA repair 15µM, MCF10A rereplic inactive, VP16 counter inconclusive, RORg inh inconclusive and SW480 rerep inconclusive.
Screening CCCCC[C@H](O)/C=C/C=C\CCCCCCCCCC(=O)O returned VP16 counter inactive and RORg inh inactive.
Screening Cc1ccc(S(=O)(=O)c2ccc(C)cc2)cc1 returned ELG1 DNA repair inactive, MCF10A rereplic inactive, VP16 counter inactive, RORg inh inactive and SW480 rerep inactive.
Cc1ccc(Nc2nc(N)nc(CN3CCN(C)CC3)n2)cc1C was read as ELG1 DNA repair inactive, VP16 counter inactive and RORg inh inactive.
`O=C1c2cccc(OCC(=O)N3N=C(c4cccs4)CC3c3ccc(F)cc3)c2CCN1Cc1cccnc1` (centres undefined) gave ELG1 DNA repair 18.4µM, MCF10A rereplic inconclusive, VP16 counter inconclusive and RORg inh inactive.
For N#Cc1cc(C#N)c(N2CCN(c3cccc(Cl)n3)CC2)nc1N the results were ELG1 DNA repair inactive, MCF10A rereplic 3.3µM, VP16 counter inconclusive, RORg inh inconclusive and SW480 rerep inactive.
COc1cc(C2Sc3ccccc3NC3=C2C(=O)OC3)cc(OC)c1OC (centres undefined) was read as ELG1 DNA repair inactive, MCF10A rereplic inconclusive, VP16 counter inactive, RORg inh inconclusive and SW480 rerep inconclusive.
CC(OC(=O)CCCSc1nc2ccccc2s1)C(=O)NC(N)=O (centres undefined) was read as ELG1 DNA repair inactive, MCF10A rereplic inactive, VP16 counter 4µM, RORg inh 4.5µM and SW480 rerep inactive.
Screening Cc1cc(C)n(-c2nc(N(c3ccccc3)c3ccccc3)nc(-n3nc(C)cc3C)n2)n1 returned ELG1 DNA repair 26µM, MCF10A rereplic inconclusive, VP16 counter 5.6µM, RORg inh 5.6µM and SW480 rerep inactive.
COc1ccc(NS(=O)(=O)c2ccc3oc(SC4CCOC4=O)nc3c2)cc1 (centres undefined) was read as ELG1 DNA repair inactive, MCF10A rereplic 2.91µM, VP16 counter inconclusive, RORg inh inactive and SW480 rerep inconclusive.
For COc1cccc([C@@H]2Oc3ccc(Br)cc3C(=O)[C@H]2O)c1 the results were VP16 counter inactive and RORg inh inactive.
`O=C(CC(=O)c1ccccc1)Nc1cc(C(F)(F)F)ccc1Cl` gave ELG1 DNA repair inactive, MCF10A rereplic inactive, VP16 counter inconclusive, RORg inh inconclusive and SW480 rerep inactive.
For Cn1c(=O)c([N+](=O)[O-])c(Cl)c2ccccc21 the results were ELG1 DNA repair inconclusive, MCF10A rereplic 3.7µM, VP16 counter 13µM, RORg inh 10µM and SW480 rerep 16µM.
CCCN(CCC)CC(O)Cn1cc(/C=C/C(=O)c2ccccc2)c2ccccc21 (centres undefined) was read as ELG1 DNA repair inactive, MCF10A rereplic 5.17µM, VP16 counter inactive, RORg inh inconclusive and SW480 rerep inconclusive.
For NS(=O)(=O)c1ccc(N2CCN(C(=O)c3ccco3)CC2)nc1 the results were ELG1 DNA repair inactive, MCF10A rereplic inactive and SW480 rerep inactive.
`O=C(CNc1cccc2ccccc12)N/N=C/c1ccc[nH]1` gave ELG1 DNA repair inactive, MCF10A rereplic inactive, VP16 counter 14µM, RORg inh 5µM and SW480 rerep inactive.
For Cc1ccccc1-c1ccc2ncnc(N(C)Cc3ccco3)c2c1 the results were VP16 counter inactive and RORg inh inactive.
Screening COc1ccc(-c2cc(C(=O)N3CCCC(C(F)(F)F)C3)c3ccccc3n2)cc1OC (centres undefined) returned ELG1 DNA repair inconclusive, MCF10A rereplic inconclusive and SW480 rerep inactive.
Screening CCOC(=O)C1CCCN(C(=O)c2ccc3c(=O)n(CCOC)c(=S)[nH]c3c2)C1 (centres undefined) returned ELG1 DNA repair 8.2µM, MCF10A rereplic inconclusive, VP16 counter inactive, RORg inh inactive and SW480 rerep inactive.
O=C(c1ccncc1)N1CCC2(CCCN(Cc3ccncc3)C2)CC1 was read as VP16 counter inactive and RORg inh inactive.
Cc1c(C(=O)O)sc2nc(/C=C/c3cccc(O)c3)[nH]c(=O)c12 was read as ELG1 DNA repair inactive, MCF10A rereplic 7.3µM, VP16 counter inactive, RORg inh inactive and SW480 rerep inconclusive.
N#Cc1nc(-c2ccc(OCc3ccc(Cl)cc3)cc2)oc1NCc1cccnc1 was read as ELG1 DNA repair inactive, MCF10A rereplic 11.2µM, VP16 counter inactive, RORg inh inactive and SW480 rerep inactive.
Screening COc1ccc2[nH]c(=O)c3c(c2c1)OC(C)(C)C=C3 returned ELG1 DNA repair inconclusive, MCF10A rereplic inconclusive, VP16 counter 25µM, RORg inh inactive and SW480 rerep inactive.
`O=C(NCCc1ccc(Cl)cc1)C1CCCO1` (centres undefined) gave ELG1 DNA repair inactive, MCF10A rereplic inactive, VP16 counter inactive, RORg inh inactive and SW480 rerep inactive.
`CCC(=O)Nc1cccc(C(=O)/C=C/c2ccccc2)c1` gave ELG1 DNA repair inconclusive, MCF10A rereplic 8.2µM, VP16 counter inconclusive, RORg inh 16µM and SW480 rerep inconclusive.
For CCOC(=O)N1CCC(n2c(=S)[nH]c3ccccc3c2=O)CC1 the results were ELG1 DNA repair inactive, MCF10A rereplic inactive, VP16 counter 7.1µM, RORg inh 8.9µM and SW480 rerep inactive.
CCCCCOC(=O)Nc1nc(=O)n(C2O[C@H](C)[C@@H](O)[C@@H]2O)cc1F (some centres undefined) was read as MCF10A rereplic inactive, VP16 counter inactive, RORg inh inactive[10 µM] and SW480 rerep inactive.
`COc1ccc(C(c2c(O)cc(C)oc2=O)c2c(O)cc(C)oc2=O)cc1` gave ELG1 DNA repair inactive, MCF10A rereplic inactive, VP16 counter inactive[0.365 µM], RORg inh inactive and SW480 rerep inactive.
`COc1ccc(OC)c(C2CC(=O)c3c([nH]c(C(=O)OC(C)C)c3C)C2)c1` (centres undefined) gave ELG1 DNA repair inconclusive, MCF10A rereplic inconclusive, VP16 counter inactive, RORg inh inactive and SW480 rerep 3.7µM.
For Cc1ncc(CN2CCC(C(=O)Nc3cccc(-c4cscn4)c3)CC2)cn1 the results were ELG1 DNA repair inactive, MCF10A rereplic inconclusive, VP16 counter inactive, RORg inh inactive and SW480 rerep inactive.
For COc1ccc(S(=O)(=O)N2CCCCC2)cc1NC(=O)c1cncc(Br)c1 the results were ELG1 DNA repair inactive, MCF10A rereplic inactive and SW480 rerep inactive.
For Nc1nn(-c2ccccc2)c(N)c1N=Nc1ccc2c(c1)OCO2 the results were ELG1 DNA repair inconclusive, MCF10A rereplic inconclusive, VP16 counter inactive, RORg inh inactive and SW480 rerep 16µM.

Screening results: PubChem, National Center for Advancing Translational Sciences (NCATS)
